# FBW7 act: FBW7 E3 ligase activators, primary screen, biochemical, AlphaScreen, human. AlphaScreen FBW7–phospho-cyclin E peptide binding, activator screen. AID 1259310, 2017. normalized activity (activation), % at 26.1 µM. F-box/WD repeat-containing protein 7 (Homo sapiens), Q969H0. 650,000 tested, 0.13% active; in the data active = normalized activity above about 1.9%;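 also: purified mutant Fbw7 with reduced substrate affinity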
# MITF primary: MITF inhibitors, primary screen, biochemical, AlphaScreen, human. 650,000 tested, 0.91% active. AlphaScreen MITF homodimerization, bead proximity signal. Microphthalmia-associated transcription factor (Homo sapiens), O75030. inhibition, % at 2.6 µM; in the data active = inhibition above about 50%
# TEAD-YAP block: TEAD-YAP interaction inhibition, primary screen, TEAD-YAP interaction inhibitor project, luminescence, HEK-TIYL cells. TEAD-Gal4/YAP UAS-luciferase luminescence. inhibition, % at 9.12 µM. 640,000 tested, 1.4% active. AID 1259422, 2018; in the data active = inhibition above about 32%
# GPR151 activ: activators of human GPR151, primary screen, cell-based, PathHunter beta-arrestin, luminescence. AID 1508602, 2020. 650,000 tested, 1% active. activation, % at 11.2 µM. G-protein coupled receptor 151 (Homo sapiens), Q8TDV0. PathHunter beta-arrestin GPR151 cells; in the data active = activation above about 4.9%
# Target sequence (Q8TDV0 whole entry, looked up): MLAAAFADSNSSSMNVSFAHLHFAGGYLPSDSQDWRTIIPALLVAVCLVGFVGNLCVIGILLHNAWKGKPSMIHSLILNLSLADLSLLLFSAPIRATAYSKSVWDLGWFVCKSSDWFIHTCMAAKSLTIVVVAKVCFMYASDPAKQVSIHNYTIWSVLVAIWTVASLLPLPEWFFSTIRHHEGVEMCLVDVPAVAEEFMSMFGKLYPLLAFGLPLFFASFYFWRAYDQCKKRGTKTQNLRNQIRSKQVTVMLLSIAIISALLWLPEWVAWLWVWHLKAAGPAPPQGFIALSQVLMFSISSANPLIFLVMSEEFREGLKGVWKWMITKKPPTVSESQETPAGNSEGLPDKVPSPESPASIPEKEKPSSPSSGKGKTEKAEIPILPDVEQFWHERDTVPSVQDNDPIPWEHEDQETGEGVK
# MITF confirm: MITF inhibitors, retest of hits, confirmation, biochemical, AlphaScreen, triplicate | shares compounds with MITF primary | AlphaScreen MITF homodimerization, biotin/His-MITF beads | inhibition, % at 2.6 µM | 4,700 tested, 16% active;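 active = inhibition above a cutoff derived from the DMSO control wells, cut at about 28% in these data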;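 also: inhibitors lower the bead chemiluminescence by keeping MITF from dimerizing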
# AlphaScreen DR: AlphaScreen optical interference compounds, dose response, counter-screen, biochemical, HTS. shares compounds with MITF primary. AlphaScreen optical interference counterscreen, cell-free. IC50, µM. 480 tested, 6% active. AID 1259373, 2018; call rule not given here
# AS interf ctr: AlphaScreen optical interference compounds, counter-screen for MITF inhibitor project, biochemical, triplicate. shares compounds with MITF primary. AID 1259376, 2018. inhibition, % at 2.6 µM. 4,700 tested, 7.6% active. LysRS AlphaScreen counterscreen, signal interference;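 active = inhibition above a cutoff derived from the DMSO control wells, cut at about 30% in these data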
# Numbers stand for hits; n = inactive; x = no result given. This is a sample that favours compounds with a hit; in the whole collection about 3.5% have one here.
SMILES,FBW7 act,MITF primary,TEAD-YAP block,GPR151 activ,MITF confirm,AS interf ctr,others
Brc1csc(CN2CCN(Cc3ccc4c(c3)OCO4)CC2)c1,n,62,n,n,n,n,
CC1CN=C(N(C)C(=O)Nc2cccc(Cl)c2)S1 (stereo not given),n,n,n,n,x,x,
CCCOc1ccc(C2Oc3ccc(Br)cc3C3CC(c4ccc(Cl)cc4)=NN32)cc1 (stereo not given),n,74.4,n,n,n,n,
CCNc1cc(C)nc(N2CCN(C(=O)c3cccc(OC)c3)CC2)n1,n,59,n,n,n,n,
CN(C)c1ccc(NC(=O)COc2ccc(Br)cc2Br)cc1,n,n,n,n,x,x,
O=C(Cc1c(O)c2ccccc2[nH]c1=O)NCCO,n,n,n,n,x,x,
COC(=O)c1c(NC(=O)CN2CC(C)OC(C)C2)sc(Cl)c1-c1ccccc1 (stereo not given),n,n,n,n,x,x,
CCOC(=O)C1CCN(C(=O)c2cc3nc(-c4ccc(OC)cc4)cc(C(F)(F)F)n3n2)CC1,n,61.2,n,n,n,n,
Cc1cccc(CCNC(=O)CN(C)S(=O)(=O)c2cnc[nH]2)c1,n,75.5,n,n,n,n,
COc1cc(CN(C)CCN(C)C)cc([N+](=O)[O-])c1O,n,56,n,n,n,n,
COc1cc(CN2CCN(C(=O)c3cccnc3)CC2)cc(OC)c1OC,n,n,n,n,x,x,
CC1=C(C(=O)O)N2C(=O)[C@@H](NC(=O)[C@H](N)C3=CCC=CC3)C2SC1 (stereo not given in full),n,n,n,n,x,x,
C=CCc1cc(OC)ccc1OCCN(C)C,n,63.3,n,n,n,n,
O=C1N[C@@H](Cc2ccc(O)cc2)C(=O)N2CCN(C(=O)NC3CCCCC3)C[C@H]12,n,70,n,n,69,n,AlphaScreen DR=n
O=[N+]([O-])c1cccc(CN2CCN(S(=O)(=O)c3ccc(Cl)cc3)CC2)c1,n,64,n,n,n,n,
COc1ccc(-n2c(SCC(=O)/C(C#N)=C(\C)N)nc3ccccc32)cc1,n,69.8,n,n,n,n,
O=C(Cc1ccsc1)OCc1nc2ccccc2s1,n,n,n,n,x,x,
Cc1cc(C(C#N)c2ccc(Cl)cc2Cl)n2ncnc2n1 (stereo not given),n,n,n,n,x,x,
Cc1cc(C)cc(Cn2c(NCCCN3CCOCC3)cc(=O)n(C)c2=O)c1,n,70,n,n,n,n,
COc1cc(CN2CCN(CCO)CC2)cc(Br)c1O,n,67.3,n,n,n,n,
COc1cc(C(=O)Nc2cc(Cl)ccc2C)c([N+](=O)[O-])cc1OC,n,n,n,n,x,x,
Cc1nc(N2CCN(Cc3ccc4c(c3)OCO4)CC2)c2c(C)c(C)sc2n1,n,74,n,n,n,n,
Cc1ccccc1NCc1ccc(O)c2ncccc12,n,68,n,n,62,97,
CCOC(=O)CNS(=O)(=O)c1cc(-c2nnc(Nc3cccc(C)c3)c3ccccc23)ccc1C,n,79.8,n,n,n,n,
CC(C)NC(=O)CSc1nc(-c2ccco2)cc(C(F)(F)F)n1,n,n,n,n,x,x,
SMILES,FBW7 act,MITF primary,TEAD-YAP block,GPR151 activ,MITF confirm,AS interf ctr,others
CC1CN(CCCOc2ccc(Br)cc2Cl)CC(C)O1 (stereo not given),n,58,n,n,n,n,
CN(CCc1ccccn1)C(=O)c1cccc(F)c1,n,105.1,n,n,n,n,
O=C1NC(=O)C(CCCc2ccccc2)(C2CCN(C(=O)Cc3cccc(F)c3)CC2)N1 (stereo not given),n,50.7,n,n,n,n,
CCOC(=O)Cc1cc(=O)[nH]c(Nc2nc3ccccc3s2)n1,n,n,n,n,x,x,
C=Cn1ccnc1P(c1ccccc1)c1nccn1C=C,n,104,n,n,110,100,
Cc1ncn(-c2ccc(Nc3cc(-c4cccc(N5CCOCC5)c4)ccn3)cc2)n1,n,n,n,n,x,x,
C=CCN(CC=C)C1CCN(c2nc(C)c3ccc(S(C)(=O)=O)cc3n2)CC1,n,n,n,n,x,x,
CN(C)c1ccc(NC(=O)CSc2ncccc2C(=O)O)cc1,n,64.3,n,n,74.6,n,AlphaScreen DR=n
CSc1ccc(CN2CCN(C3CCN(Cc4ccccc4)CC3)CC2)cc1,n,n,n,n,x,x,
CCc1ccccc1N(C(C)=O)C1C=CS(=O)(=O)C1 (stereo not given),n,n,n,n,x,x,
COc1cccc(C(=O)N2CCN(Cc3ccc(C)cc3)CC2)c1,n,58,n,n,n,n,
COc1cc(NC(=O)c2ccc(-c3ccc(C(N)=O)cc3)s2)cc(OC)c1OC,n,n,n,n,x,x,
CCn1c(CN2CCN(Cc3ccsc3)C(CCO)C2)nc2ccccc21 (stereo not given),n,n,n,n,x,x,
COc1ccc(CN2CCC(C(=O)NCCc3ccccc3)CC2)cc1,n,n,n,n,x,x,
CCc1ccc(S(=O)(=O)NCCc2cn3ccc(C)cc3n2)cc1,n,n,n,n,x,x,
O=C(/C=C/c1ccc([N+](=O)[O-])cc1)Oc1ccc(Br)cc1,n,n,n,n,x,x,
Cc1ccnc2nc(C(=O)Nc3nc(-c4cccs4)cs3)nn12,n,n,n,n,x,x,
CC(C)Nc1nc(-c2ccc(Cl)cc2)c(S(C)(=O)=O)cc1C#N,n,58,n,n,n,n,
O=c1oc2ccc3ccccc3c2cc1-c1nc(-c2ccc([N+](=O)[O-])cc2)n[nH]1,n,72,n,n,n,n,
COCCOC(=O)c1[nH]c2c(c1C)C(=O)CC(c1ccc(N(C)C)cc1)C2 (stereo not given),n,n,n,n,x,x,
CN(C)C(=O)c1nc2ccc(Cl)cn2c1CNCCc1nc2ccccc2n1C,n,n,n,n,x,x,
CCc1nc(NCCCCCO)c2nnn(Cc3ccccc3F)c2n1,n,59,n,n,n,n,
COc1ccc(CN(Cc2ccccn2)S(=O)(=O)c2ccc(F)cc2F)cc1OC,n,n,n,n,x,x,
CC(NC(=O)c1ccccc1NC(=O)Nc1ccccc1)c1ccccc1 (stereo not given),n,n,n,n,x,x,
NC(=O)C1CCN(c2ncnc3c(-c4ccc([N+](=O)[O-])cc4)nsc23)CC1,n,n,n,n,x,x,
SMILES,FBW7 act,MITF primary,TEAD-YAP block,GPR151 activ,MITF confirm,AS interf ctr,others
CCN(CC)CCCNCC(O)COc1ccc(C(=O)c2ccccc2)cc1 (stereo not given),n,n,n,n,x,x,
CCC(C)c1ccccc1OCCNCCN(C)C (stereo not given),n,67,n,n,59,n,AlphaScreen DR=n
COc1cc(OC)c(OC)cc1CN1CCN(Cc2ccccc2[N+](=O)[O-])CC1,n,72,n,n,n,n,
O=C(Nc1ccccc1)c1ccc2nc(NC(=O)C3CCCCC3)sc2c1,n,n,n,n,x,x,
OCCN1CCN(Cc2ccc(OCc3ccccc3)cc2)CC1,n,n,n,n,x,x,
Cc1ncc(CO)c(/C=N/N=C/c2cccc(Cl)c2Cl)c1O,n,53.4,n,n,n,n,

# Compound activity from PubChem BioAssay.
